The panel holds about 83,000 compounds, 20% with a hit somewhere; the sample as a whole holds those more often.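 Each cell line was grown in a 96-well plate and treated with one concentration of compound for 48 hours. Values below 10 were considered active.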 Unmarked numbers belong to inactive results. Calls of active or inactive are those of the source.
Tests used:
Experiment in all cases: NCI-60 one-dose screen, 48 h (100 = growth as untreated, 0 = no growth, -100 = all killed)
Conditions in all cases: 10 µM unless noted
SR leukemia = system: SR leukemia
RPMI-8226 leukemia = system: RPMI-8226 leukemia
OVCAR-8 ovarian = system: OVCAR-8 ovarian
OVCAR-5 ovarian = system: OVCAR-5 ovarian
OVCAR-4 ovarian = system: OVCAR-4 ovarian
SK-OV-3 ovarian = system: SK-OV-3 ovarian
IGROV1 ovarian = system: IGROV1 ovarian
OVCAR-3 ovarian = system: OVCAR-3 ovarian
HS 578T breast = system: HS 578T breast
NCI/ADR-RES ovarian = system: NCI/ADR-RES ovarian

Row | SMILES | growth (SR leukemia) | growth (RPMI-8226 leukemia) | growth (OVCAR-8 ovarian) | growth (OVCAR-5 ovarian) | growth (OVCAR-4 ovarian) | growth (SK-OV-3 ovarian) | growth (IGROV1 ovarian) | growth (OVCAR-3 ovarian) | growth (HS 578T breast) | growth (NCI/ADR-RES ovarian)
1 | N#C/C(=C\c1ccc(Br)cc1)n1nnc2ccc(F)cc21 | -11.9% (active) | -35.4% (active) | 7.38% (active) | 3.03% (active) | 24.9% | 51.6% | -31.2% (active) | -45.3% (active) | 3.56% (active) | 1.62% (active)
2 | CSc1nc2sc3c(c2c(=O)n1-c1ccc([N+](=O)[O-])cc1)CCCCC3 | 85.4% | 99.4% | 73% | 87.8% | 82.4% | 69.5% | 84.8% | 103% | 82.3% | 89.6%
3 | COc1ccc2[nH]cc(-c3nc(-c4cn(C)c5c(Cl)nccc45)cs3)c2c1 | 13.9% | 44.7% | 22.9% | 97.4% | 68.8% | 60.1% | 71.3% | 77.6% | 54.3% | 11.1%
4 | C#COc1cccc(Nc2ncnc3ncc(NC(=O)CCl)cc23)c1 | 16.2% [6.25 µM] | 52.9% [6.25 µM] | 10.3% [6.25 µM] | 31.5% [6.25 µM] | 32.6% [6.25 µM] | 53.1% [6.25 µM] | -42.4% [6.25 µM] (active) | -56.4% [6.25 µM] (active) | 43.4% [6.25 µM] | 12% [6.25 µM]
5 | CC1=Nc2cnc(Nc3ccc(OCCN4CCCCC4)cc3)nc2Nc2ccccc21 | 33.7% | 62.7% | 72.9% | 70.7% | 53% | 34.8% | 14.7% | 68.9% | 33.6% | 69.8%
6 | CCCCCOc1ccc(C(=O)/C(Br)=C/C(=O)O)cc1 | 91.9% | 77.8% | 114% | 108% | 105% | 109% | 85.6% | 100% | 102% | 95%
7 | O=C(O)c1[nH]c(=O)[nH]c(=O)c1[N+](=O)[O-] | 70.9% | 112% | 101% | 126% | 122% | 116% | 133% | 134% | 106% | 103%
8 | Cc1cc(=O)[nH]c2c(C#N)cnn12 | 112% | 101% | 98.7% | 97.7% | 111% | 106% | 97.2% | 101% | 92.6% | 102%
9 | O=C(O)[C@@H]1c2ccccc2-c2ccccc2[C@H]1C(=O)O | 116% | 100% | 78.4% | 83.2% | 98% | 103% | 80.7% | 104% | 94.3% | 95.4%
10 | N#Cc1c(N)nnn1Cc1cc(=O)oc2c1ccc1ccccc12 | 105% | 97.8% | 96.8% | 108% | 108% | 86% | 101% | 103% | 101% | 99.4%
11 | O=c1c2cc(-c3ccccc3)sc2nc2sc(-c3ccccc3)nn12 | 99.1% | 92.4% | 104% | 115% | 105% | 108% | 109% | 108% | 96% | 107%
12 | COc1ccc(-c2csc(NC(=O)CSc3nc(-c4ccccc4)cc(=O)[nH]3)n2)cc1 | 61.1% | 41.8% | 70.8% | 94.3% | 54.2% | 91% | 71.6% | 72% | 84.6% | 51.3%
13 | COc1ccc(C(=O)Nc2ncc(Cc3ccc(F)cc3)s2)cc1 | 11.1% | 15.9% | 27.6% | 29.6% | 48.9% | 44.6% | 18.3% | -22.2% (active) | 31.7% | 7.08% (active)
14 | COc1ccccc1Nc1nc2c(s1)C1=CC[C@H]3[C@@H]4CC[C@H]([C@H](C)CCCC(C)C)[C@@]4(C)CC[C@@H]3[C@@]1(C)CC2 | 108% | 111% | 103% | 106% | 99.8% | 101% | 99.2% | 103% | 105% | 96.1%
15 | C/C(=N/O)c1ccc(F)cc1 | 68% | 85.5% | 86.5% | 80.1% | 95.3% | 85.2% | 84.5% | 132% | 95.6% | 77.7%
16 | COc1ccc(-c2nn(-c3ccccc3)cc2/C=C2/SC(=S)N(C)C2=O)cc1 | 29.3% | 89.8% | 49.8% | 76.3% | -24% (active) | 90.8% | 33.3% | 53% | 39.3% | 74.5%
17 | O=C(NNc1nccc(Nc2ccc(S(=O)(=O)Nc3ccncc3)cc2)n1)c1ccccc1 | 87.6% | 95.6% | 99.4% | 101% | 106% | 107% | 102% | 100% | 110% | 85.4%
18 | CCN(C(=O)N1CCN(c2cc3c(cc2F)c(=O)c(C(=O)O)cn3C2CC2)CC1)c1nc(-c2ccc(Cl)cc2)cs1 | 6.27% (active) | 12.8% | 14.4% | 24.5% | 25.7% | -11.9% (active) | -9.58% (active) | 10.1% | 20.7% | 4.67% (active)
19 | Cc1ccc(-n2c(=S)[nH]c3sc4c(c3c2=O)CCC(=O)C4)cc1 | 28.5% | 22.7% | 50.2% | 87.4% | 69.3% | 91.6% | 48.9% | 4.02% (active) | 34.3% | 27.1%
20 | CC1(c2ccccc2O)NN=C(/N=C/c2cccc([N+](=O)[O-])c2)N1C(Cc1c[nH]c2ccccc12)C(=O)O (stereo not given) | 87.7% | 81.3% | 88.7% | 106% | 90.2% | 61.3% | 62% | 95% | 95.8% | 97.1%
21 | CC(C)=NNc1ccccn1 | 32% | 70.3% | 29% | 54.4% | 12% | 26.2% | 63.2% | 18.8% | 79.5% | 33.5%
22 | COc1cc(-c2nc(SCC(C)C)nc(Nc3cccc4ccccc34)c2C#N)cc(OC)c1OC | 40.7% | 91.2% | 92.1% | 109% | 87.6% | 110% | 106% | 117% | 106% | 98.8%
23 | Oc1ccc(CCn2c(O)c(/C=C3\CN=c4ccccc4=N3)sc2=S)cc1 | 20.9% | 33.8% | 86.8% | 95.6% | 80.5% | 79.5% | 39.9% | 44.7% | 68.5% | 65.7%
24 | O=C1c2c(c3c4ccc(Br)cc4oc3c3[nH]c4ccccc4c23)C(=O)N1O | 8.52% (active) | 3.91% (active) | 47.6% | 95.9% | 66% | 79.1% | 25.3% | 21.3% | 18% | 56.2%
25 | O=c1oc2ccccc2cc1C1=NN=C(SCc2ccccc2)SC1 | 89.4% | 98.7% | 101% | 105% | 88.9% | 97.8% | 101% | 103% | 103% | 105%
26 | O=C(Nc1cccnc1Nc1ccc(F)cc1)c1cn(Cc2cccc(Oc3ccccc3)c2)nn1 | 23.4% | 78.9% | 81.4% | 115% | 86.5% | 87.4% | 91.2% | 71.9% | 69.3% | 37.8%
27 | CCOC(=O)/C=C1\S/C(=N\Nc2cc(=O)[nH]c3ccc(Cl)cc23)N(c2ccccc2)C1=O | 4.23% (active) | 3.83% (active) | 90.1% | 111% | 76.2% | 102% | 62.9% | 71.4% | 99.8% | 101%

From PubChem BioAssay (NCI)
